# According to ChEMBL document CHEMBL1157539, “Thousands of chemical starting points for antimalarial lead identification” (Nature, 2010):
# Legend:
# Type in all cases: functional
# Plasmodium falciparum [1] = assay: GSK_TCMDC: Inhibition of Plasmodium falciparum 3D7 in whole red blood cells, using parasite LDH activity as an index of growth. Test compounds present at 2uM
# Plasmodium falciparum [2] = assay: GSK_TCMDC: Inhibition of Plasmodium falciparum Dd2 in whole red blood cells, using parasite LDH activity as an index of growth. Test compounds present at 2uM
# HepG2 = assay: GSK_TCMDC: Percent inhibition of human HepG2 cell line. Test compounds present at 10uM.
SMILES,Inhibition (Plasmodium falciparum [1]) [%],Inhibition (Plasmodium falciparum [2]) [%],Inhibition (HepG2) [%]
Br.COc1nc(-n2ccc(=N)cc2)nc2ccccc12,90,45,15
CC1CN(Cc2ccc(-c3ccc(-c4nc5ccccc5[nH]4)cc3)cc2)CC(C)O1.O=C(O)C(F)(F)F (stereo not drawn),98,96,48
COc1ccc(-c2ccc3c(-c4ccc(F)cc4)cnc(N)c3c2)cn1,99,86,4
O=C(/C=C/c1ccc(Cl)c(Cl)c1)NC1CCN(Cc2cccc(O)c2)CC1.O=C(O)C(F)(F)F,94,0,0
CCOc1ccc(NC(C)=O)c(O)c1,96,0,6
Cc1noc(NC(=O)c2sc3ccccc3c2O)c1C,90,50,0
Nc1nc(N)c2c(ccc3c2ccn3Cc2ccc(OCc3ccccc3)cc2)n1,98,1,5
COc1ccc(C=NN=c2cc(C)[nH]c3ccccc23)c2ccccc12,99,69,26
CN(C)CCN(Cc1ccccc1-c1ccc(CNCCc2ccccc2)cc1)C(=O)NC1CCCCC1.O=C(O)C(F)(F)F,88,89,98
C[C@H](NC(=O)c1c(CN2CCC(N3CCCCC3=O)CC2)c(-c2cccs2)nc2ccccc12)C1CCCCC1,91,73,8
CN(Cc1cccc(O)c1)C1CCCN(c2cc(NC(=O)c3ccc(F)cc3)ccn2)C1.O=C(O)C(F)(F)F (stereo not drawn),91,12,8
